# Results: PubChem BioAssay (EPA / NIEHS)
# Calls of active or inactive are those of the source. Rule for the calls: active = hit-call score of the fitted dose curve at least 0.9, where 1 is the maximum; inactive = score below 0.9.
# Test: BSK_3C_uPAR: BioMAP Diversity Plus: 3C Assay for Urokinase-type plasminogen activator receptor (uPAR) Biomarker Activity (AID 2282998)
# Conditions: BioMAP 3C HUVEC, uPAR biomarker ELISA; actives raise or lower the signal
# Method: BSK_3C is a cell-based, multiplexed-readout assay that uses umbilical vein endothelium, a human vascular primary cell, with measurements taken at 24 hours after chemical dosing in a 96-well plate.BSK_3CAR is an assay component measured in the BSK_3C assay. It measures uPAR antibody related to regulation of gene expression using ELISA technology.Data from the assay component BSK_3CAR was analyzed into 1 assay endpoint. This assay endpoint, BSK_3CAR, was analyzed with bidirectional fitting relative to DMSO as the negative control and baseline of activity. Using a type of binding reporter, gain or loss-of-signal activity can be used to understand changes in the signaling as they relate to the gene PLAUR. Furthermore, this assay endpoint can be referred to as a primary readout, because this assay has produced multiple assay endpoints where this one serves a signaling function. To generalize the intended target to other relatable targets, this assay endpoint is annotated to the cytokine intended target family, where the subfamily is plasmogen activator.
# The levels of cell surface (or secreted, indicated by the prefix "s") biomarker endpoints were measured by ELISA. Overt cytotoxicity to cells in confluent adherent cultures (all systems other than the BT system) was assessed by measuring total protein levels using sulforhodamine B (SRB) staining in parallel cultures at the time of biomarker measurements, indicated as SRB endpoints. For proliferation assays for adherent cell types, individual cell types are cultured at sub-confluence and relative cell numbers quantified by SRB staining at time points optimized for each system (48 h: 3C and CASM3C systems; 72 h: BT and HDF3CGF systems; 96 h: SAg system). SRB was performed by staining cells with 0.1% SRB after fixation with 10% TCA and reading wells at 560 nm.Viability and proliferation of PBMC (T cells) was quantified by Alamar Blue reduction for the SAg and BT systems. For PBMC viability (referred to as PBMC Cytotoxicity within the assay endpoint names), cells were plated (75,000/well in a 96-well plate) and then chemical samples added for 1 h before addition of activators, SEB and TSST-1 (20 ng/mL final concentration each). Cells were incubated for 90 h. Then, Alamar Blue (20 uL/well) (Invitrogen, Cat DAL1100) was added for 6 h, and the plates were read with a fluorescence microplate reader at 546/580 nm (excitation/emission). For PBMC proliferation, cells were plated and activated as above but incubated for only 16 h prior to addition of Alamar Blue. Plates were read after 6 h.
Compound,outcome,AC50
CC[C@H](NC(=O)c1cc(F)ccc1NS(=O)(=O)c1cccc2cccnc12)c1ccccc1,inactive,–
O=C1CCC(C2CCCCC2)CC1,inactive,–
OC12N=C(c3ccccc3)SC1Cc1cc(Cl)ccc12 (stereo not given),inactive,–
CN(C[C@@H](CC[N+]12CCC(C3CCCCC3)(CC1)CC2)c1ccc(Cl)c(Cl)c1)C(=O)c1cc(C(F)(F)F)cc(C(F)(F)F)c1,–,14.3 µM (active)
CC(C)(C)c1csc(-c2cc3cc(OCc4ccccc4CC(=O)O)ccc3o2)n1,–,20.5 µM (active)
O=C(OCCCCCCOC(=O)c1ccccc1)c1ccccc1,inactive,–
O=C(O)c1ccccc1C(=O)OCc1ccccc1,inactive,–
O=c1[nH]sc2ccccc12,–,15 µM (active)
CN1C(=O)N(c2ccccc2Br)Cc2cnc(Nc3ccc4c(c3)OCC(CO)O4)nc21 (stereo not given),–,10.7 µM (active)
CC(C)(C)c1cc(/C=C2\SC(N)=NC2=O)cc(C(C)(C)C)c1O,–,31.6 µM (active)
O=C(Nc1ccc(Cl)cc1)Nc1ccc(Cl)c(Cl)c1,–,1.89 µM (active)
CCCCCCCC[Si](OCC)(OCC)OCC,inactive,–
Oc1ccccc1,inactive,–
O=CCCCC=O,–,33.3 µM (active)
Clc1cc(Cl)c2c(c1)N=C1CCCCCN1C2,inactive,–
CC/C(=C(/CC)c1ccc(O)cc1)c1ccc(O)cc1,–,16.6 µM (active)
CC[C@@H]1C[C@H](N(Cc2cc(C(F)(F)F)cc(C(F)(F)F)c2)C(C)=O)c2cc(C(F)(F)F)ccc2N1C(=O)OC(C)C,inactive,–
Cc1ccc(C(C)C)cc1,inactive,–
C[C@]12CC[C@@H]3c4ccc(O)cc4CC[C@H]3[C@@H]1CCC2=O,inactive,–
Cc1ccc2oc(CN(Cc3ccccc3)C(=O)Nc3c(F)cc(F)cc3F)c(-c3ccc(Cl)cc3)c2c1,–,10.8 µM (active)

Compound,outcome,AC50
CCCCCCCCCCCO,–,34.2 µM (active)
CCO[Si](CCCNC(N)=O)(OCC)OCC,inactive,–
CC(=O)N1CCN(c2ccc(OC[C@H]3CO[C@](Cn4ccnc4)(c4ccc(Cl)cc4Cl)O3)cc2)CC1,–,29.8 µM (active)
Cc1cc(F)ccc1-c1cc(N2CC[C@@H](O)[C@H]2CO)ncc1N(C)C(=O)C(C)(C)c1cc(C(F)(F)F)cc(C(F)(F)F)c1,–,9.24 µM (active)
Cc1cccc2ccccc12,inactive,–
COc1cccc([C@H](O)C2CCN(CCc3ccc(F)cc3)CC2)c1OC,inactive,–
CCCCCCCCCCCCO,–,32.7 µM (active)
Cc1oc2c(NC(=O)c3c(Cl)cccc3Cl)cccc2c1C(C)(C)O,–,25.7 µM (active)
O=c1c(-c2ccc(O)cc2)coc2cc(O)cc(O)c12,–,29.2 µM (active)
CN1C(=O)CC[C@H]1c1cccnc1,inactive,–
CCN(CC)C(=O)c1cc(S(=O)(=O)Cc2ccccc2)c(N2CCC(c3ccccc3)CC2)cc1N(CC)CCN(C)C,–,5.11 µM (active)
COCC(C)OCC(C)OCC(C)O (stereo not given),inactive,–
CCCCOC(=O)c1ccc(O)cc1,inactive,–
Oc1ccc2ccccc2c1,inactive,–
Clc1ccccc1C(c1ccccc1)(c1ccccc1)n1ccnc1,–,14.8 µM (active)
CC1=CC(=O)/C(=C(/C)O)C(=O)O1,inactive,–
CCCCCCCCOC(=O)c1cc(O)c(O)c(O)c1,–,36.3 µM (active)
CCCOC(=O)c1cc(O)c(O)c(O)c1,inactive,–
CN(C)C(=O)C1(N2CCCCC2)CCN(CC[C@@]2(c3ccc(Cl)c(Cl)c3)CN(C(=O)c3ccccc3)CCO2)CC1,–,7.23 µM (active)
Cc1occc1C(=O)Nc1ccc(C(=O)N2CCC(F)(F)/C(=C\C(=O)N3CCC(N4CCCCC4)CC3)c3ccccc32)cc1,inactive,–
